Source: the supplement of paper PMC11417369
In all, about 25,000 sequences were measured (“ln(normalized median fluorescence intensity)”: median about 7.1, highest 2% from about 10 on). The full list was thinned out, with the highest values kept by preference.

system: PfSIP2 AP2 domain 1 (GST-tagged); test: gcPBM binding intensity (ln(normalized median fluorescence intensity)); higher = stronger DNA binding
Outline: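 GST-tagged P. falciparum DNA-binding domains, expressed in E. coli (about 25 μg on average), were applied for 1 h to an Agilent 4 × 180k array of primer-extended double-stranded 36-bp intergenic genomic probes plus negative controls. The binding buffer was 1× PBS with 1% milk, 0.2 mg/ml BSA, 0.5% salmon testes DNA and 0.03% Triton X-100. Bound protein was detected with Alexa488 anti-GST antibody and scanned at 488 nm. Binding intensity is the highest Masliner-normalised natural-log median intensity across replicate spots of either probe orientation.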

| Sequence | gcPBM binding intensity (ln) |
| --- | --- |
| TTTGTTCATATTATTGTGCACTTAAACGTAACAAAA [GTGCAC_site9505] | 10.2 |
| ATATCATCTTCTCTATCATTTTTTTTTTTTTTTTTT [CACACA_negctrl_site1220] | 7.69 |
| TAATAAAAAAAGTGCACACACATAATATTTATATAT [CACACA_site7548] | 10.7 |
| ATTATACACGCGCGCACACACAACAAAAAAAAAAAA [CACACA_site7630] | 7.59 |
| ATTTTTTTTTTTTTTTGTACGAATAATATGTATGAA [XGTACX_site5318] | 7.12 |
| CATACACATTTCATATGTACATAGATTGAAGGGAAG [XGTACX_site116] | 7.21 |
| TCATAAACATTATGCACACAAAAATAAAAAAAAATA [CACACA_site1115] | 7.52 |
| TATGAAGTGCACAATACACACTAATTCTATATAAAT [CACACA_site7269] | 11.2 |
| TAAGAATTGAAAAAATGTACACAATATAAAATTGAA [XGTACX_site698] | 6.88 |
| AGACCTTTAATTTGTGTGCACATAATTAGTGTACAT [GTGCAC_site9434] | 8.49 |
| TTTCCTCATTTTATCATACACACTTGTTTATATGTG [CACACA_site8202] | 6.92 |
| ATGCGTTAATCTATATATATTATGTATAGATTTTCA [CACACA_negctrl_site1650] | 6.81 |
| ATACGAAAAAATAGACGTACTATGAAATAATAATTT [XGTACX_site8387] | 6.87 |
| ATTTTTTTTTTTTTTTTGGGGGGGTATACTTTTAAA [CACACA_negctrl_site1020] | 10.7 |
| TATATTTATATCATCACACATTTTTTTTTTCTTTTT [CACACA_site6150] | 6.58 |
| CGAGCAAGACGGGGTGCACACAAACTAATATGCCGA [CACACA_site7936] | 12.1 |
| TTAATCCACAGACACACACACACAAAATAAAATACA [CACACA_site244] | 7.22 |
| TTATATGGCTCCATTTGTACGCATCCATGTTTTTAT [XGTACX_site6590] | 6.99 |
| TATGTACACCCATATACACACCTCTATAATATATAT [CACACA_site4563] | 7.29 |
| AAAAAAAAAATACAGGTGCAATAAGAAAAAAATGGT | 10.2 |
| TATCTTCATATATGGTGTACAGATTTTTTTTTTTTT [XGTACX_site5545] | 7.26 |
| AAACAGAATACATATACACACATACAAAAAAGTGCA [CACACA_site8235] | 7.52 |
| AATCCTTCATATGTAGTGCATATTAACAAAATAAAA [GTGCAC_site9500] | 8.78 |

| Sequence | gcPBM binding intensity (ln) |
| --- | --- |
| AACAATAAAAATAATTGTACAAGTCTAAAAAAAATT [XGTACX_site20] | 6.86 |
| TTTTTTTTTTCTTAGGTGCAAAAAATAAGTATATAT [GTGCAC_site9394] | 10.1 |
| AATAAATTGAAACACACACACACATATATATATATA [CACACA_site848] | 9.2 |
| TATTAAAAATGTTAAGTGCAAAAATAAAAATTGTGG [GTGCAC_site9854] | 7.71 |
| TATTTTTGGTTATGTGTGCACTATGAACAACAAAAT | 10.5 |
| TTATTAAATTCATAAGTGCATTTATGATTAATTTTT [GTGCAC_site9749] | 9.08 |
| CTTATTTTGTTATAAGTGCATTTTTTAAAATTTCTT | 9.64 |
| TGATCAAATAAGTTTGCATGTCAACAATGCATATAT [TGCATGCA_site1025] | 7.19 |
| AAATACATATTTAGAAGTACATTTATACATTTAATA [XGTACX_site8871] | 7.04 |
| AAACTCAACTTATATACACACAATCTTTTTTTTTTA [CACACA_site29] | 6.8 |
| ATAAATAATATATATACACACATATCTATACATATT [CACACA_site487] | 7.05 |
| TATAAACCCACCTACACACACAACGTAAATGCATTG [CACACA_site2238] | 7.01 |
| CTCAAATGTTATTGTAGTACCTAAAAAATATATTCT [XGTACX_site1970] | 6.97 |
| TATAATAATATAATGGTGCATGTATATAACCATATA | 10.7 |
| AAAAATAAAGAAACAGGTACGCATATATTAAGATAT [XGTACX_site8097] | 7 |
| ATACGATTGCAGTCAAAAAGGAAAATATAAAAAAAG [XGTACX_negctrl_site124] | 7.29 |
| CTTTGGTTATAACACACATGCACACGTAAATAAATA [TGCATGCA_site976] | 7.63 |
| TATATATTCATAAAGTGTACATGTTTATATATATAT [XGTACX_site7585] | 8.48 |
| CCCATGCATTTTTGCACACACATATATTTATAAATA [CACACA_site6785] | 8.16 |
| TCAGGAATATAAAGTGCACACATAATTTGGGGGCAA [CACACA_site7974] | 11.2 |
| TGTTAAAATTATTTGGTGCACTTGTTTTACCTTATT | 11.3 |
| GTAATATTAAAATATACACACATAGAATATATATAT [CACACA_site4391] | 8.8 |
| GATAAATAATAATAAGGTACACATAAAATATTCCTT [XGTACX_site2963] | 6.86 |
